# Compounds with a hit are over-represented: about 11% of the library has one in this group of screens.
# USP28 block: human USP28 deubiquitinase inhibition. Q96RU2. purified USP28, Ub-rhodamine cleavage fluorescence, 30 min. inhibition, % at 25 µM. 3% of 47,000 active. AID 1645857
# USP17 block: blocks human USP17 ubiquitin-rhodamine cleavage | inhibition, % at 50 µM | AID 1645855 | purified USP17, Ub-rhodamine cleavage fluorescence, 3 h | 6.5% of 47,000 active
# Target sequence (A8MUK1 whole entry, looked up): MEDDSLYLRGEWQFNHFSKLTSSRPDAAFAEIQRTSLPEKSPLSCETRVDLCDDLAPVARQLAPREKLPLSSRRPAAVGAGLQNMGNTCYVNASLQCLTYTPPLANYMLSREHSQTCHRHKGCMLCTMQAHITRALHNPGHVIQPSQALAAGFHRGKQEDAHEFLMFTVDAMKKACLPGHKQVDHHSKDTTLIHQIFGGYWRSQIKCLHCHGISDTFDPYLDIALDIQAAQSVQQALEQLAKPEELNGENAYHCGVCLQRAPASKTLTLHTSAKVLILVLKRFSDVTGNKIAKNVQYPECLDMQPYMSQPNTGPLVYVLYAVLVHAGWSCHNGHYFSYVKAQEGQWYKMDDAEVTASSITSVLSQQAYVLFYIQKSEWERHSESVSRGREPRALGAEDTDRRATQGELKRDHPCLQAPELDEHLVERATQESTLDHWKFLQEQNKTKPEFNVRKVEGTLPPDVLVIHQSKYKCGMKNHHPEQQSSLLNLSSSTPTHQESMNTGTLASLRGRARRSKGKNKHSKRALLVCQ
# USP30 inh: human USP30 deubiquitinase inhibition | purified USP30, Ub-rhodamine cleavage fluorescence | Q70CQ3 | inhibition, % at 25 µM | 5.3% of 47,000 active | AID 1645860
# Starred values were filed as active, the others as inactive; . = not tested or not shown. Rule as the data show it: active = inhibition above about 30%; inactive = the rest.
SMILES,USP28 block,USP17 block,USP30 inh
CCC(C)C1NC(=O)C(CCC(N)=O)N(C)C(=O)C(C(C)C)N(C)C(=O)CNC(=O)C2CCCN2C(=O)C(Cc2ccccc2)NC(=O)C(C(C)CC)OC(=O)C(CCC(=O)O)N(C)C(=O)C(C(C)C)NC(=O)C2CCCCN2C1=O (stereo not drawn),-5,-21,-31
N#Cc1cc2c(nc1SCC(=O)NCc1ccccc1)CCCC2,13,59*,20
Cc1cc(OCC(=O)Nc2cc(Cl)ccc2C)c2c(-c3ccccc3)cc(=O)oc2c1,1,9,0
Cc1nc(C2CCCN2C(=O)c2ccccn2)nc2c1CC(=O)N2CCc1ccccc1F (stereo not drawn),-60,7,-320
COc1ccc(Cl)cc1C(=O)OCC(=O)Nc1ccc2c(c1)OCO2,8,14,-33
CCc1noc(C)c1C(=O)Nc1nnc(C2CC2)s1,-1,0,-2
CC(C)(C)c1ccc(NC(=O)CCn2ccc(=O)[nH]c2=O)cc1,6,1,40*
COc1ccc(Nc2cc(C(=O)NCCCN(CC(C)C)CC(C)C)c3ccccc3n2)cc1,9,17,21
Cc1ccc(CNc2cc(-n3ccnc3)ncn2)cc1C,5,.,12
Cc1ccc(NC(=O)CCc2nc3c(C)nn(-c4ccccc4)c3n(C)c2=O)cc1C,5,27,7
c1coc(-c2nc3ccccc3n2CCC2CCCCC2)c1,26,36*,-18
O=C(CN1CCCN(Cc2ccccc2)S1(=O)=O)Nc1ccc(F)cc1,17,21,33*
Cc1nc(C(=O)N[C@@H](C)C(=O)NCc2ccc3c(c2)OCO3)cc2c1[nH]c1ccccc12,-5,57*,9
COCCNC(=O)c1ccc2ccc(N3CCN(c4ncccn4)CC3)n2c1,-63,-45,-172
COc1ccc2cc(C(C)C(=O)NCc3ccccc3)ccc2c1 (stereo not drawn),28,12,42*
O=C(CC1C(=O)Nc2nc(-c3ccccc3)nn21)Nc1ccc(Cl)c(C(F)(F)F)c1 (stereo not drawn),-3,-4,-8
O=C(C1CCN(Cc2ccc(Cl)cc2)CC1)N1CCN(c2ccccc2)CC1,-7,-11,-28
O=C(Nc1ccccc1)c1cnn(-c2ccc(F)cc2)c1C1CCNCC1,10,17,14
CC(=O)c1ccc(NC(=O)Cc2sc(C)nc2-c2ccc(C)cc2)cc1,39*,-5,-3
CCc1cc2cc3c(cc2nc1SCC(=O)N1CC(=O)Nc2ccccc21)OCO3,8,35*,-18
CCn1cc(CN2CCN(S(C)(=O)=O)CC(C(N)=O)C2)c(C)n1 (stereo not drawn),-16,-8,-12
O=C1CN(Cc2ccccc2)S(=O)(=O)c2ccccc2N1Cc1ccccc1F,-2,-6,17
O=C(CC1c2ncccc2C(=O)N1c1ccccc1)NCc1ccccc1 (stereo not drawn),-8,-1,-2
Cc1[nH]c2ccccc2c1C(=O)CSc1nnc(-c2cccc(S(=O)(=O)N3CCOCC3)c2)n1-c1ccc(F)cc1,0,19,1
COc1ccc(-c2nc(C(N)=O)c3[nH]c(=O)n(-c4ccc(OC)c(OC)c4)c3n2)cc1,-9,-10,-13
SMILES,USP28 block,USP17 block,USP30 inh
O=C(c1ccc(Cn2c(=O)[nH]c3ccccc3c2=O)cc1)N1CCN(c2ccc(F)cc2)CC1,18,10,48*
CCOC(=O)C1CCN(C(=O)c2c[nH]c3ccc(S(=O)(=O)N(CC)c4ccc(F)cc4)cc3c2=O)CC1,-17,-34,-25
CC(=O)c1ccc(NC(=O)c2ccc3c(c2)CC(c2ccc(Cl)cc2)OC3=O)cc1 (stereo not drawn),-17,0,3
O=C(CCC1=NS(=O)(=O)c2ccc(C(F)(F)F)cc2N1)NCc1ccccc1,1,12,-13
Cc1ccc2c(Sc3ccc(Cl)cc3)c(C(=O)N3CCC4(CC3)OCCO4)[nH]c2c1,32*,14,19
COc1cccc(C(=O)NCC(=O)Nc2nc3ccccc3[nH]2)c1,16,59*,21
N#Cc1cc2c(nc1SCC(=O)NC1CCCCC1)CCCC2,-5,-7,-17
Cc1cc(C)c2c(=O)n(CC(=O)NCCc3ccccc3)c(=O)n(C)c2n1,-14,-12,-62
O=C(Nc1ccncc1)c1ncoc1-c1cccc(Cl)c1,2,7,66*
COc1c2c(cc3c1C(CC(=O)c1c(O)c(OC)c4occc4c1OC)[N+](C)(C)CC3)OCO2 (stereo not drawn),13,30,39*
CN(Cc1ccccc1Cl)C(=O)c1cccc(N2CCCS2(=O)=O)c1,-6,-15,-1
COc1ccccc1CNC(=O)Cc1cc(-c2ccc(F)cc2)on1,-12,15,0
Cc1ccc(Cn2c(=O)c3ccccc3n3c(CCC(=O)N4CCN(C(=O)c5ccco5)CC4)nnc23)cc1,7,42*,17
Cc1ccc(NC(=O)c2oc3ccccc3c2NC(=O)COc2ccc(C)cc2)cc1,-2,2,3
COc1ccc2c(c1)CCc1c-2n[nH]c1C(=O)Nc1ccccc1OC,-7,50*,-35
Cc1nccn1-c1ccc(CNC(=O)c2ccc3c(c2)OCO3)cc1,6,15,20
COc1ccc(Cn2c(SCc3ccc(C(=O)NCCc4ccccc4)cc3)nc3ccncc32)cc1,30,32*,53*
CSc1cccc(NC(=O)c2cnn(-c3ccccn3)c2C(C)C)c1,12,4,7
COc1cc2c(=O)n(Cc3ccccc3)c(=O)n(CC(=O)N3CCCc4ccccc43)c2cc1OC,9,25,34*
CCCSc1nc(NCCN2CCOCC2)c2c3c(sc2n1)COC(C)(C)C3,-42,-56,-89
Cc1ccc(NC(=O)CCc2nc3c(C)nn(-c4ccccc4)c3n(C)c2=O)cc1F,-2,3,1
O=C(c1cc(C(F)(F)F)[nH]n1)N1CCCC(O)(CN2CCC(F)(F)CC2)CC1 (stereo not drawn),-9,-12,-8
COC(C)(C)C(=O)N1CCOC(c2cccc(-c3cnc(N)nc3)n2)C1 (stereo not drawn),4,0,3
Cc1cccc(O)c1C(=O)O[C@H](C)c1cccc2nc3c(C(=O)O)cccc3nc12,13,38*,-2
COc1cc(/C=C(\C#N)c2nnc3n2CCCCC3)cc(OC)c1OC,5,1,26
SMILES,USP28 block,USP17 block,USP30 inh
Cc1c(CC(=O)N[C@H](CSCc2ccccc2)C(=O)O)c(=O)oc2cc(O)ccc12,4,9,11
O=C(NC1CCCCCC1)c1cc(-c2cccnc2)n[nH]1,-3,-6,-1
Cc1ccc(NC(=O)CSc2nc3c(cc2C#N)C(=O)CCC3)cc1,0,55*,0
Cc1ccc(C)c(N(C)C(=O)c2nn(C)c3c2CSc2ccccc2-3)c1,27,.,39*
CC(NS(=O)(=O)c1cccc(C(=O)NCc2ccc(Cl)cc2)c1)C12CC3CC(CC(C3)C1)C2 (stereo not drawn),-13,.,-1
O=C(CCn1c(=O)[nH]c2ccccc2c1=O)N1CCN(c2ccc(F)cc2)CC1,-9,-12,-15
COc1ccc(Cc2noc(C3(c4cccc(Br)c4)CCOCC3)n2)cc1,1,1,-15
O=C(Nc1ccc(F)cc1F)N1CCN(c2cc(-c3ccncc3)[nH]n2)CC1,13,.,41*
Cc1nc(COc2ccccc2)sc1C(=O)NCC1CCCO1 (stereo not drawn),5,11,18
CCOc1ccc2cc3c(nc2c1)OC(=O)N(Cc1ccc(C)o1)C3,13,21,53*
COc1cccc(C(=O)Nc2nonc2-c2ccc(C(C)C)cc2)c1,13,15,29

# Source: PubChem BioAssay (Buhrlage Lab, Dana-Farber Cancer Institute and Novartis Institutes for BioMedical Research (Cambridge, Mass))
